# Data: the supplement of paper PMC8728848
# Shown is part of a subset that was picked to be rich in the strongest signals.
# B1: GNAT (Pseudomonas aeruginosa), Q9HV14 (protein)
# chain: MQLSHRPAETGDLETVAGFPQDRDELFYCYPKAIWPFSVAQLAAAIAERRGSTVAVHDGQVLGFANFYQWQHGDFCALGNMMVAPAARGLGVARYLIGVMENLAREQYKARLMKISCFNANAAGLLLYTQLGYQPRAIAERHDPDGRRVALIQMDKPLEP
# Legend:
# Test in all cases: glycan array binding signal (z-score within array); higher = stronger binding
# Conditions in all cases: glycan notation: IUPAC condensed, linker removed
# [1] = molecular target: Fuc(a1-2)Gal(b1-3)[Fuc(a1-4)]GlcNAc(b1-2)Man(a1-3)[Fuc(a1-2)Gal(b1-3)[Fuc(a1-4)]GlcNAc(b1-2)Man(a1-6)]Man(b1-4)GlcNAc(b1-4)GlcNAc
# Outline: (§1)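 The binding signal is a Z-score computed within each array. Data were drawn from 3228 arrays in the Consortium for Functional Glycomics database, restricted to those with a known protein sequence. Scores were averaged over arrays of the same protein sequence at different concentrations or buffers, and over linkers, and negative values can be taken as non-binding.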
# [2] = molecular target: Fuc(a1-2)Gal(b1-3)[Fuc(a1-4)]GlcNAc(b1-3)[Fuc(a1-3)[Gal(b1-4)]GlcNAc(b1-6)]Gal(b1-4)Glc
# Outline: as §1
# [3] = molecular target: Fuc(a1-2)Gal(b1-4)[Fuc(a1-3)]GlcNAc(b1-3)Gal(b1-4)[Fuc(a1-3)]GlcNAc(b1-3)Gal(b1-4)[Fuc(a1-3)]GlcNAc
# Outline: as §1
# [4] = molecular target: Fuc(a1-2)Gal(b1-4)[Fuc(a1-3)]GlcNAc(b1-3)GalNAc
# Outline: as §1
# Fuc(a1-2)Gal6S(b1-4)Glc = molecular target: Fuc(a1-2)Gal6S(b1-4)Glc
# Outline: as §1
# [5] = molecular target: Fuc(a1-2)[Gal(a1-4)]Gal(b1-4)GlcNAc
# Outline: as §1
# [6] = molecular target: Fuc(a1-2)[GalNAc(a1-3)]Gal(b1-3)GalNAc(a1-3)[Fuc(a1-2)]Gal(b1-4)GlcNAc
# Outline: as §1
# [7] = molecular target: Fuc(a1-2)[GalNAc(a1-3)]Gal(b1-3)GlcNAc(b1-3)GalNAc
# Outline: as §1
# [8] = molecular target: Fuc(a1-2)[GalNAc(a1-3)]Gal(b1-4)[Fuc(a1-3)]GlcNAc(b1-3)GalNAc
# Outline: as §1
# [9] = molecular target: Fuc(a1-3)[Gal(b1-4)]GlcNAc(b1-6)GalNAc
# Outline: as §1
# [10] = molecular target: Gal(a1-3)Gal(b1-3)GlcNAc(b1-2)Man(a1-3)[Gal(a1-3)Gal(b1-3)GlcNAc(b1-2)Man(a1-6)]Man(b1-4)GlcNAc(b1-4)GlcNAc
# Outline: as §1
# [11] = molecular target: Gal(a1-3)Gal(b1-4)[Fuc(a1-3)]GlcNAc(b1-2)Man(a1-3)[Gal(a1-3)Gal(b1-4)[Fuc(a1-3)]GlcNAc(b1-2)Man(a1-6)]Man(b1-4)GlcNAc(b1-4)GlcNAc
# Outline: as §1
# [12] = molecular target: Gal(b1-3)GlcNAc(b1-3)Gal(b1-3)GlcNAc
# Outline: as §1
# [13] = molecular target: Gal(b1-3)[Fuc(a1-4)]GlcNAc(b1-3)Gal(b1-4)[Fuc(a1-3)]GlcNAc
# Outline: as §1
# [14] = molecular target: Gal(b1-3)[Neu5Ac(a2-6)]GalNAc
# Outline: as §1
# [15] = molecular target: Gal(b1-4)GalNAc(a1-3)[Fuc(a1-2)]Gal(b1-4)GlcNAc
# Outline: as §1
# [16] = molecular target: Gal(b1-4)GlcNAc(b1-2)[Gal(b1-4)GlcNAc(b1-6)]Man(a1-6)[Gal(b1-4)GlcNAc(b1-2)Man(a1-3)]Man(b1-4)GlcNAc(b1-4)GlcNAc
# Outline: as §1
# [17] = molecular target: Gal(b1-4)GlcNAc(b1-2)[Gal(b1-4)GlcNAc(b1-6)]Man(a1-6)[GlcNAc(b1-4)][Gal(b1-4)GlcNAc(b1-2)Man(a1-3)]Man(b1-4)GlcNAc(b1-4)GlcNAc
# Outline: as §1
# [18] = molecular target: Gal(b1-4)GlcNAc(b1-3)Gal(b1-4)[Fuc(a1-3)GlcNAc(b1-6)]Gal(b1-4)Glc
# Outline: as §1
# [19] = molecular target: Gal(b1-4)GlcNAc(b1-3)[Gal(b1-4)GlcNAc(b1-6)]Gal(b1-4)GlcNAc
# Outline: as §1
# Gal3S(b1-4)GlcNAc6S = molecular target: Gal3S(b1-4)GlcNAc6S
# Outline: as §1
# [20] = molecular target: Gal3S(b1-4)[Fuc(a1-3)]Glc
# Outline: as §1
# [21] = molecular target: Gal3S(b1-4)[Fuc(a1-3)]Glc6S
# Outline: as §1
# Gal3S4S(b1-4)GlcNAc = molecular target: Gal3S4S(b1-4)GlcNAc
# Outline: as §1
# Gal3S6S(b1-4)GlcNAc6S = molecular target: Gal3S6S(b1-4)GlcNAc6S
# Outline: as §1
# [22] = molecular target: GalNAc(b1-3)Gal(a1-4)Gal(b1-4)GlcNAc
# Outline: as §1
# Glc(a1-6)Glc(a1-6)Glc = molecular target: Glc(a1-6)Glc(a1-6)Glc
# Outline: as §1
# [23] = molecular target: GlcNAc(a1-4)Gal(b1-4)GlcNAc(b1-3)Gal(b1-4)[Fuc(a1-3)]GlcNAc(b1-3)Gal(b1-4)[Fuc(a1-3)]GlcNAc
# Outline: as §1
# [24] = molecular target: GlcNAc(b1-2)[GlcNAc(b1-4)]Man(a1-3)[GlcNAc(b1-4)][GlcNAc(b1-2)Man(a1-6)]Man(b1-4)GlcNAc(b1-4)GlcNAc
# Outline: as §1
# [25] = molecular target: GlcNAc(b1-2)[GlcNAc(b1-6)]Man(a1-6)[GlcNAc(b1-2)Man(a1-3)]Man(b1-4)GlcNAc(b1-4)GlcNAc
# Outline: as §1
# [26] = molecular target: GlcNAc(b1-4)[GlcNAc(b1-6)]GalNAc
# Outline: as §1
# [27] = molecular target: Neu5Ac(a2-3)Gal(b1-3)GlcNAc6S
# Outline: as §1
# [28] = molecular target: Neu5Ac(a2-3)Gal(b1-4)GlcNAc(b1-3)Gal
# Outline: as §1
# [29] = molecular target: Neu5Ac(a2-3)Gal(b1-4)GlcNAc(b1-6)[Neu5Ac(a2-3)Gal(b1-3)]GalNAc
# Outline: as §1
# [30] = molecular target: Neu5Ac(a2-3)Gal(b1-4)[Fuc(a1-3)]GlcNAc(b1-3)GalNAc
# Outline: as §1
# [31] = molecular target: Neu5Ac(a2-3)Gal(b1-4)[Fuc(a1-3)]GlcNAc(b1-6)[Gal(b1-3)]GalNAc
# Outline: as §1
# [32] = molecular target: Neu5Ac(a2-3)[Neu5Ac(a2-6)]GalNAc
# Outline: as §1
# [33] = molecular target: Neu5Ac(a2-6)Gal(b1-4)GlcNAc(b1-2)Man(a1-3)[GlcNAc(b1-2)Man(b1-4)GlcNAc(b1-2)Man(a1-6)]Man(b1-4)GlcNAc(b1-4)GlcNAc
# Outline: as §1
# [34] = molecular target: Neu5Ac(a2-6)Gal(b1-4)GlcNAc(b1-3)Gal(b1-3)GlcNAc
# Outline: as §1
# Neu5Ac(a2-6)GalNAc = molecular target: Neu5Ac(a2-6)GalNAc
# Outline: as §1
# [35] = molecular target: Neu5Ac(a2-8)Neu5Ac(a2-3)[GalNAc(b1-4)]Gal(b1-4)Glc
# Outline: as §1
# Neu5Ac(b2-6)GalNAc = molecular target: Neu5Ac(b2-6)GalNAc
# Outline: as §1
# [36] = molecular target: Neu5Gc(a2-6)Gal(b1-4)GlcNAc
# Outline: as §1
binder,measurement,setting,value
B1,glycan array binding signal (z-score),[1],2.54
same,glycan array binding signal (z-score),[2],-0.247
same,glycan array binding signal (z-score),[3],-0.411
same,glycan array binding signal (z-score),[4],4.04
same,glycan array binding signal (z-score),Fuc(a1-2)Gal6S(b1-4)Glc,-0.374
same,glycan array binding signal (z-score),[5],-0.398
same,glycan array binding signal (z-score),[6],-0.345
same,glycan array binding signal (z-score),[7],5.4
same,glycan array binding signal (z-score),[8],4.86
same,glycan array binding signal (z-score),[9],5.07
same,glycan array binding signal (z-score),[10],2.69
same,glycan array binding signal (z-score),[11],4.4
same,glycan array binding signal (z-score),[12],0.929
same,glycan array binding signal (z-score),[13],-0.315
same,glycan array binding signal (z-score),[14],0.421
same,glycan array binding signal (z-score),[15],-0.14
same,glycan array binding signal (z-score),[16],1.21
same,glycan array binding signal (z-score),[17],-0.222
same,glycan array binding signal (z-score),[18],0.293
same,glycan array binding signal (z-score),[19],-0.269
same,glycan array binding signal (z-score),Gal3S(b1-4)GlcNAc6S,-0.322
same,glycan array binding signal (z-score),[20],-0.301
same,glycan array binding signal (z-score),[21],6.54
same,glycan array binding signal (z-score),Gal3S4S(b1-4)GlcNAc,-0.461
same,glycan array binding signal (z-score),Gal3S6S(b1-4)GlcNAc6S,-0.379
same,glycan array binding signal (z-score),[22],-0.284
same,glycan array binding signal (z-score),Glc(a1-6)Glc(a1-6)Glc,-0.33
same,glycan array binding signal (z-score),[23],3.72
same,glycan array binding signal (z-score),[24],-0.318
same,glycan array binding signal (z-score),[25],-0.257
same,glycan array binding signal (z-score),[26],-0.407
same,glycan array binding signal (z-score),[27],-0.165
same,glycan array binding signal (z-score),[28],-0.403
same,glycan array binding signal (z-score),[29],-0.097
same,glycan array binding signal (z-score),[30],2.77
same,glycan array binding signal (z-score),[31],5.03
same,glycan array binding signal (z-score),[32],-0.405
same,glycan array binding signal (z-score),[33],-0.293
same,glycan array binding signal (z-score),[34],-0.3
same,glycan array binding signal (z-score),Neu5Ac(a2-6)GalNAc,-0.404
same,glycan array binding signal (z-score),[35],-0.165
same,glycan array binding signal (z-score),Neu5Ac(b2-6)GalNAc,-0.413
same,glycan array binding signal (z-score),[36],-0.437
